This note sets out measurements from PubChem BioAssay (NCATS).

Experiment [1] in a line: AP1 Signaling Pathway (AID 357; active = well fitted curve in either direction with a large enough effect, not every such curve was filed as active;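 also: ME-180 reporter cells stimulated with EGF at its EC50 level; % is scaled to controls: 0 for no effect and ±100 for the full control effect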). The method, boiled down: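 A ratiometric CCF4 readout (405 nm excitation; 460 and 530 nm emission) quantified AP-1-driven beta-lactamase in ME-180 cells after 5 h with compound and EC50 EGF; AC50 values were derived for activators and inhibitors.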
The target of experiment [2] is Cytochrome P450 1A2 (Homo sapiens) (UniProt P05177). As to the kind of experiment: p450-cyp1a2 (AID 410; calls by dose curve;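 also: -100% = full effect of reference inhibitor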). In outline: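 Luminescent demethylation readout: Luciferin-ME (100uM, equal to Km) turned over by 20nM CYP1A2 for 60 min at room temperature after NADPH regeneration addition, following 10 min compound preincubation. Normalization used 57 uM furafylline as full inhibition.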
Chain of Cytochrome P450 1A2 (Homo sapiens) (P05177 whole entry, looked up): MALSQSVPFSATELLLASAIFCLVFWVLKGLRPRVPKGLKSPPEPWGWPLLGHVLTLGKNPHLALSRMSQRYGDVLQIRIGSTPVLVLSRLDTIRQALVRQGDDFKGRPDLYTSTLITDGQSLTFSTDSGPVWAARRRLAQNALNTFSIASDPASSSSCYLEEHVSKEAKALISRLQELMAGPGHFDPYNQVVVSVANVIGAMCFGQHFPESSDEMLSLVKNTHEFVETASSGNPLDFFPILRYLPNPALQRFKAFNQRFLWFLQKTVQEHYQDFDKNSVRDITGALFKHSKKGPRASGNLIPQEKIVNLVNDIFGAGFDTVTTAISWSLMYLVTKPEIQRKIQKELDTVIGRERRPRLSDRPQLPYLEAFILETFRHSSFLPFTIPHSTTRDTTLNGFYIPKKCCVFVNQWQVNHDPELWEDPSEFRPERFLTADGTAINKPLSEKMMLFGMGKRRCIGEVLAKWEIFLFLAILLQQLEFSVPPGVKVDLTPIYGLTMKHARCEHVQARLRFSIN

A short description of experiment [3]: Stat Signaling Pathway (AID 446; active = well fitted curve in either direction with a large enough effect, not every such curve was filed as active;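 also: ME-180 cervical cancer cells given 40 pM IL-6 alongside compound; SIE-controlled beta-lactamase reporter measured as 460/530 nm FRET emission ratio; % is scaled to controls: 0 for no effect and ±100 for the full control effect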). The method, boiled down:
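Emission at 460 and 530 nm (excitation 405 nm) reports SIE-controlled beta-lactamase in ME-180 cells. Cells received compound with 40 pM IL-6 for 5 hrs at 37 C; data scaled between 300 pM IL-6 and 125 nM JAK-inhibitor controls.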

For experiment [4], the target named is Glucocorticoid receptor (Homo sapiens) (UniProt P04150). Nature of the experiment: GR-EFC Redistribution (AID 451; calls by dose curve; also: potency is read from the fitted curve at half-maximal effect). The settings on record: CHO-K1 GR-EFC translocation, beta-gal luminescence, 2 h. In outline:
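CHO-K1 cells expressing nuclear EA and GR-ED fragments of b-gal; compounds titrated up to 46 uM final, 2 h at 37 C. GR nuclear translocation read as complemented b-gal luminescence after 1 h RT detection.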

Experiment [5] has as its target Mitogen-activated protein kinase 10 (Mus musculus) (UniProt Q61831). As to the kind of experiment: JNK3 AlphaScreen Assay (AID 530; active = well fitted curve in either direction with a large enough effect, not every such curve was filed as active;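 also: kinase came from lysate of stimulated human HepG2 cells; signal reports phosphorylation of biotinylated GST-cJun 1-79 at Ser73 with 10 µM ATP; % is scaled to controls: 0 for no effect and ±100 for the full control effect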). The method, boiled down:
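Activity was read by AlphaScreen after JNK3-containing HepG2 lysate (cytokine pre-activated) phosphorylated biotinylated GST-cJun with 10 uM ATP at room temperature. Phospho-Ser73 cJun antibody with Protein-A acceptor beads provided detection.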

For experiment [6], the target named is 3',5'-cyclic-AMP phosphodiesterase 4B (Homo sapiens) (UniProt Q07343). As to the kind of experiment: qHTS Assay for Inhibitors of PDE-IV (AID 607; active = well fitted activation curve with a large enough effect in the main read-out, with a control signal flat, not every such curve was filed as active; also: % of control where 0% means no effect). The method, boiled down:
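The readout is membrane depolarisation from a cAMP-sensing CNG channel, detected with a potential dye at ex 535/em 590. Cells were HEK293-derived (endogenous PDE-IV) at 1000 cells/well, titrated up to 22.9 uM final.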

A short description of experiment [7]: qHTS Assay for Lipid Storage Modulators (AID 1519; calls by dose curve). The settings on record: Drosophila S3 cells, BODIPY lipid droplet/cell ratio, laser cytometry, cells loaded with oleic acid. The method, boiled down: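 Cells seeded at 5,000 per well were treated with compounds over a concentration series and loaded with oleic acid (400 uM, as added). Lipid droplet fluorescence (488 nm excitation, 500-530 nm channel) was read by laser-scanning cytometry and normalized to 20 uM Triacsin C.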
In general terms: qHTS replaces the single test concentration by a dilution series.

Experiment [8] can be described thus: NFAT Signaling Pathway (AID 444; active = well fitted curve in either direction with a large enough effect, not every such curve was filed as active;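 also: carbachol stimulus at about its EC50 of 1 µM final; % is scaled to controls: 0 for no effect and ±100 for the full control effect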). The settings on record: Jurkat NFAT-bla M1, carbachol, beta-lactamase ratio, 5 h. The method, boiled down:
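Jurkat cells with NFAT-driven β-lactamase reporter and co-expressed M1 receptor, stimulated with carbachol (final 1 uM, ~EC50), compound titration, 5 h at 37 °C. CCF4 loaded 1 h at RT; 460/530 nm ratio gave %activity and AC50.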

For experiment [9], the target named is Glucocorticoid receptor (Homo sapiens) (UniProt P04150). Nature of the experiment: GR-GFP Redistribution (AID 450;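 active = compounds whose dose series gives a full or clear partial fitted curve of increased nuclear translocation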; also: potency is read from the fitted curve at half-maximal effect). The following applies: U2OS GR-GFP nuclear translocation, laser cytometry, 2 h.
Chain of Glucocorticoid receptor (Homo sapiens) (P04150 whole entry, looked up, the tested form may be a part): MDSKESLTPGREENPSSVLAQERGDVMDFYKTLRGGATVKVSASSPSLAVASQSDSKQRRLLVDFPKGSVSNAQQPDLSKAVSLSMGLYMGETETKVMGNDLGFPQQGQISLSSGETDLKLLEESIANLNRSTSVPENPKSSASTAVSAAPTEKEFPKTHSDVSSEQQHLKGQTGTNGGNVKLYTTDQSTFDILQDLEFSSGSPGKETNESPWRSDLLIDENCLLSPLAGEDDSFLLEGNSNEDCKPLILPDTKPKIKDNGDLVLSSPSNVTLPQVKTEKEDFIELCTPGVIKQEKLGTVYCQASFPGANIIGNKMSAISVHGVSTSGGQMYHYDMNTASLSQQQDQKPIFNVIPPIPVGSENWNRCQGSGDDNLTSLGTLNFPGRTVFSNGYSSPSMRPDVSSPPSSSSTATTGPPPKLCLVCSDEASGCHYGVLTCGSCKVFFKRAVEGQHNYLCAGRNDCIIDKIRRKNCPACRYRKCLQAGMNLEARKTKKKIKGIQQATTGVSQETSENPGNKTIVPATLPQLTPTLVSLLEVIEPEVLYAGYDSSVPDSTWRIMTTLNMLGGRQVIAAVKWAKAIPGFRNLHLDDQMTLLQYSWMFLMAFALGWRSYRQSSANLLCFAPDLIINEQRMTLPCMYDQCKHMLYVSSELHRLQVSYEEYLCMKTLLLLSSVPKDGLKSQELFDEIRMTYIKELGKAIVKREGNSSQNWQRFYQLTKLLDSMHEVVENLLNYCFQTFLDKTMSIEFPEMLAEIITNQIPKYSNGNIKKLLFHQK
The target in experiment [10] is Luciferin 4-monooxygenase (Photinus pyralis) (UniProt P08659). As to the kind of experiment: Biochemical firefly luciferase enzyme assay for NPC (AID 624030).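 Also: purified P. pyralis luciferase at 10 nM with luciferin and ATP substrate; 0% = DMSO and -100% = full luciferase inhibition by PTC124 control; nearly all actives have a fitted effect of over 70% in size.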 In outline:
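Purified P. pyralis luciferase at 10 nM in 50 mM Tris Acetate (final), luminescence read within 5 minutes of enzyme addition to compounds. Activity normalised to PTC124 versus DMSO; concentration-response curves classed by r2, magnitude and activity.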

Experiment [11] in a line: S16 Schwann cell PMP22 intronic element firefly luciferase assay (AID 624032).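 Also: plate controls were DMSO for no effect and PTC124 positive control mean for full effect; nearly all actives have a fitted effect of over 30% in size.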 In outline:
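Rat S16 Schwann cells stably carrying firefly luciferase driven by a PMP22 intronic element, in 10% FBS, treated 24 h at 37 C. ONE-Glo luminescence normalized to PTC124 control and DMSO (0%); curves classed by r2, magnitude and activity.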

The nature of experiment [12]: qHTS profiling for inhibitors of Plasmodium falciparum proliferation (AID 504749).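 Also: 0% = DMSO vehicle and full inhibition = artemisinin control; nearly all actives have a fitted effect of over 60% in size.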 The settings on record: P. falciparum in erythrocytes, SYBR Green DNA, 72 h. In outline: (§1)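 Each compound contacts P. falciparum-infected red blood cells for 72 h at 37 C; lysis buffer (Tris, EDTA, saponin, Triton X, SYBR Green I) is added and fluorescence measured next morning; values normalized to controls.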

In a further experiment the test system is C2A. Described as above. The following applies: P. falciparum in erythrocytes, SYBR Green DNA, 72 h; series mostly up to 28.7 µM. In outline: as §1
For a further experiment, the system named is CP185. The experiment is described as above. The settings on record: P. falciparum in erythrocytes, SYBR Green DNA, 72 h; series mostly up to 28.7 µM. The method, boiled down:
as §1

Another experiment relates to FAB9. Described as above. The following applies: P. falciparum in erythrocytes, SYBR Green DNA, 72 h; series mostly up to 28.7 µM. The method, boiled down: as §1
For experiment [13], the target named is Ubiquitin carboxyl-terminal hydrolase 1 (Homo sapiens) (UniProt O94782). Nature of the experiment: Inhibitors of USP1/UAF1: Pilot qHTS (AID 504865).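 Also: rhodamine fluorescence freed from ubiquitin-rhodamine substrate followed over time; top concentration of the series differs between compounds; % is scaled to controls: 0 for no effect and ±100 for the full control effect; nearly all actives have a fitted effect of over 35% in size.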 The method, boiled down: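 Kinetic fluorescence assay: 1nM USP1/UAF1, 15 min compound preincubation, then 150nM Ub-Rho; 480/540 nm.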
Chain of Ubiquitin carboxyl-terminal hydrolase 1 (Homo sapiens) (O94782 whole entry, looked up): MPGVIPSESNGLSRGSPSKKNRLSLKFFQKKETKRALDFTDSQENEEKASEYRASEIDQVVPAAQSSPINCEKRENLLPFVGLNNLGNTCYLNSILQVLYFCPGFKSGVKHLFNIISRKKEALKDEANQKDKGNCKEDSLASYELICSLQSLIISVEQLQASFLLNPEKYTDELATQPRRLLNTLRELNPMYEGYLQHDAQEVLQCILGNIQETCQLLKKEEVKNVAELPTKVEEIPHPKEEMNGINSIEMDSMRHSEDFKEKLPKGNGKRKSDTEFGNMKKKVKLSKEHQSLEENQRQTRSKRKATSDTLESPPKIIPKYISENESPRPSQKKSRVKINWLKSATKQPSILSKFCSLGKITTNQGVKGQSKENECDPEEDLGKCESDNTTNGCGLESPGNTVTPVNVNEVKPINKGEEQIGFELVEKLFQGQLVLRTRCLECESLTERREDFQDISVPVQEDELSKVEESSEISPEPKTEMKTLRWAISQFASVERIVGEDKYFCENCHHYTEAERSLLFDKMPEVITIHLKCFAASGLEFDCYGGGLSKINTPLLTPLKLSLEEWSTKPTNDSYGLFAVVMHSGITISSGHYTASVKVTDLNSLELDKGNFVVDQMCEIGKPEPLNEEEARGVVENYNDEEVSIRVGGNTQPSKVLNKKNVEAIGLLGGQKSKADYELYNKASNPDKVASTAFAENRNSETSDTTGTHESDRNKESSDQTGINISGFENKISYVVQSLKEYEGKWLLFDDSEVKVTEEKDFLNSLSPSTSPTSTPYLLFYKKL
Experiment [14] concerns the target Cytochrome P450 3A4 (Homo sapiens) (UniProt P08684). Nature of the experiment: qHTS Assay for Activators of Cytochrome P450 3A4 (AID 885). Also: nearly all actives have a fitted effect of over 65% in size. The method, boiled down:
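Activators are scored by enhanced luminescence from CYP3A4 conversion of luciferin-PPXE (25uM, equal to KM) to luciferin, after 60 min at RT with an NADPH-regenerating system.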

The mark [15] stands for this setting: measured here: cell count channel max response.
The mark [16] stands for this setting: measured here: lipid channel max response.
[17] abbreviates: at 12.8 µM (top of the series), parasite line A.
The mark [18] stands for this setting: at 12.8 µM (top of the series), parasite line B.

“And” between values parts separate entries of the source, which are not always exact repeats. Equal values may be shown once. Inconclusive results are not listed. The source made the active and inactive calls. Unless noted, calls follow the shape of the dose curve; as a rule, active = well fitted curve in the direction sought with a large enough effect; inconclusive = small, poorly fitted or top-dose-only effect, or another doubt; inactive = no such curve, though single readings can be large; an effect the other way counts as inactive or inconclusive.

Chain of 3',5'-cyclic-AMP phosphodiesterase 4B (Homo sapiens) (Q07343 whole entry, looked up): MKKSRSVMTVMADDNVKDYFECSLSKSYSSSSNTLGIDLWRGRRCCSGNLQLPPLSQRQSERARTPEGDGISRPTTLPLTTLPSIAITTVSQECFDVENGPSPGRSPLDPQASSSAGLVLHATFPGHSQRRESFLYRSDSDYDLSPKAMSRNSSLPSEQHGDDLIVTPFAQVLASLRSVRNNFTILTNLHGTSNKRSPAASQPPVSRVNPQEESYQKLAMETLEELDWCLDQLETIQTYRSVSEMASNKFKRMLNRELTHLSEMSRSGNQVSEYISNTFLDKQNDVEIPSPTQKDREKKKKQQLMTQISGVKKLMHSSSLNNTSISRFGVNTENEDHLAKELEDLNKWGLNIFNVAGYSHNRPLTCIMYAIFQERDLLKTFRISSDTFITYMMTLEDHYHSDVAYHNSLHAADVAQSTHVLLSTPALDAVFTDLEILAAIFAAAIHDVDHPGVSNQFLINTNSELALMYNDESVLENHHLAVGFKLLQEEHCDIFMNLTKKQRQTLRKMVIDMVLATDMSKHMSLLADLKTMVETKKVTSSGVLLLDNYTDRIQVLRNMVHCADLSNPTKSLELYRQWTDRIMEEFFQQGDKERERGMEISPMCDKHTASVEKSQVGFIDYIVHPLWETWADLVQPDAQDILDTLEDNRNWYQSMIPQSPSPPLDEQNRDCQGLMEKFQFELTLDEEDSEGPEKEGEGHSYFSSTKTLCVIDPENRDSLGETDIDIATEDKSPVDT
Chain of Cytochrome P450 3A4 (Homo sapiens) (P08684 whole entry, looked up): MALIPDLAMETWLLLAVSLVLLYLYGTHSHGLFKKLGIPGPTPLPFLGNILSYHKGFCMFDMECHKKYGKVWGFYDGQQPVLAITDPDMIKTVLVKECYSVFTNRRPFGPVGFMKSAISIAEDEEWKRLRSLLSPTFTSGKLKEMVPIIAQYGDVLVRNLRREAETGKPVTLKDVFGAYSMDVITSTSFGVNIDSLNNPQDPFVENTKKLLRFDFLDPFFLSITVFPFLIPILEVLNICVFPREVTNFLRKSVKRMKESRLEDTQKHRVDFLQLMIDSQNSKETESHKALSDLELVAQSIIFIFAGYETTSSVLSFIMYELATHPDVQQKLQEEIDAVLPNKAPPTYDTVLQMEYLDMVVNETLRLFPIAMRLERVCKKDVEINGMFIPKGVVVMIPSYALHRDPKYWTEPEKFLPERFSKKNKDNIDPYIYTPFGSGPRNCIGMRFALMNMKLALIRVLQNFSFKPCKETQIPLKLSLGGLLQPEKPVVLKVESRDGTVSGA
Chain of Luciferin 4-monooxygenase (Photinus pyralis) (P08659 whole entry, looked up): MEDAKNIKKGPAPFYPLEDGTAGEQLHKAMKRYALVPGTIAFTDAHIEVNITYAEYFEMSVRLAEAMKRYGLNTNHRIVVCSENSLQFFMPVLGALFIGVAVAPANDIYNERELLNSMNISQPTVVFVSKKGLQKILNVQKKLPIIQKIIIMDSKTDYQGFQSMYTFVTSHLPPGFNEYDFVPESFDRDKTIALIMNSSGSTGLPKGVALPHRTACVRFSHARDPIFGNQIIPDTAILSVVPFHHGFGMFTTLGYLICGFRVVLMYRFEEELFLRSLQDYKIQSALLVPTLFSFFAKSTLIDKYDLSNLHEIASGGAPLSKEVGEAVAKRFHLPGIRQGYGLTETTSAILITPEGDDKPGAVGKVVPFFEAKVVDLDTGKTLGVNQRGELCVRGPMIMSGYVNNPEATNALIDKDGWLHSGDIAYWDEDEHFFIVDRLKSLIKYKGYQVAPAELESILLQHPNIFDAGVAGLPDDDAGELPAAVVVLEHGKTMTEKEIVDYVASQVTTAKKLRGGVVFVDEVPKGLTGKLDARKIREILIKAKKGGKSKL

Turning to `CC(C)CN1CC2(CCN(C(=O)c3ccncc3)CC2)C1`, the call in experiment [1], in experiment [3] and in experiment [5] was inactive. In addition, the Potency entry in [2] and in experiment [6] was “inactive” in each case. Moreover, the Potency in experiment [4] was > 46 µM (inactive). For the same compound, in [7] (at 57.5 µM (top of the series)), the activity change, negative = inhibition was -1.63% (inactive). The max response was determined as 11.7% in experiment [7] (setting [15]) and 11.8% in experiment [7] (setting [16]).

As for `CC[C@@H]1[C@@H]2C[C@H]3[C@H]4N(C)c5ccccc5[C@@]45C[C@@H]([C@@H]2[C@@H]5O)N3[C@H]1O`, the compound was called inactive in experiment [1], in experiment [3] and in [5]. For the same compound, the Potency result (in experiment [2]; in experiment [6]; in experiment [10]; in [11]; with C2A; with CP185) was “inactive” in each case. Also, the Potency entry in the experiment on FAB9 is “inactive”. In addition, the activity change, negative = inhibition in [8] (at 17.2 µM (top of the series)) is -7.21% (inactive); in experiment [7] (at 25.7 µM (top of the series)), -1.86% (inactive). Also, the Potency in experiment [9] and in experiment [4] was > 20.6 µM (inactive) in each case. Further, the max response in experiment [7] (setting [15]) was determined as 1.73%; in experiment [7] (setting [16]), 1.93%. The activity, negative = inhibition was -1.56% (inactive) in experiment [12] (setting [17]) and 7.76% (inactive) in [12] (setting [18]).

On to `C[C@H](N)[C@@H](O)c1ccccc1`, for which the compound was classed as inactive in experiment [1], in [3] and in experiment [5]. The Potency result (in experiment [2]; in experiment [6]; in experiment [13]; in experiment [10]; in experiment [11]; in the experiment on C2A) was “inactive” in each case. In addition, the Potency result with CP185 and in the experiment with FAB9 was “inactive” in each case. For the same compound, the values for the activity change, negative = inhibition in experiment [8] (at 17.2 µM (top of the series)) and in experiment [7] (at 25.7 µM (top of the series)) were 10.1% (inactive) and 1.99% (inactive), respectively. Besides, the Potency in [9] and in [4] was > 20.6 µM (inactive) throughout. For the same compound, the results for the max response in experiment [7] (setting [15]) and in [7] (setting [16]) were 17% and 20.5%, respectively. For the same compound, the activity, negative = inhibition is -2.43% (inactive) in [12] (setting [17]) and 9.04% (inactive) in experiment [12] (setting [18]).

Take `CC[C@@]1(c2ccc(N)cc2)CCC(=O)NC1=O`: the call in experiment [1], in experiment [3] and in [5] was inactive. The Potency result in experiment [2], in experiment [6], in [14], in experiment [13], in [10] and in experiment [11] was “inactive” each time. The Potency result in the experiment with C2A, in the experiment with CP185 and with FAB9 was “inactive” throughout. Besides, the activity change, negative = inhibition in experiment [8] (at 17.2 µM (top of the series)) was -14.6% (inactive); in experiment [8] (at 38 µM (top of the series)) it was 6.21% (inactive); in experiment [7] (at 25.7 µM (top of the series)), 0.179% (inactive). Besides, the Potency in experiment [9] was > 46 µM (inactive) and > 20.6 µM (inactive); in experiment [4], > 46 µM (inactive) and > 20.6 µM (inactive). Besides, the max response in experiment [7] (setting [15]) was -3.22%; in [7] (setting [16]), -2.21%. Also, the activity, negative = inhibition in experiment [12] (at 28.7 µM (top of the series), parasite line A) is 3.34% (inactive); in [12] (at 28.7 µM (top of the series), parasite line B) it was 3.27% (inactive).

As for `Clc1ccc(CS[C@@H](Cn2ccnc2)c2ccc(Cl)cc2Cl)cc1`, the compound was classed as inactive in [1]. In experiment [7] (at 25.7 µM (top of the series)), the activity change, negative = inhibition is -2.77% (inactive). Further, the max response in [7] (setting [15]) was -14.6%; in [7] (setting [16]), -18.3%.

In the case of `N#Cc1ccc(CN2CC[C@@]3(CCCNC3)C2)cc1`, the result in experiment [1], in experiment [3] and in experiment [5] was inactive. In addition, the activity change, negative = inhibition was -7.45% (inactive) in experiment [8] (at 7.69 µM (top of the series)) and 2.19% (inactive) in experiment [7] (at 57.5 µM (top of the series)). In addition, the Potency in experiment [4] was > 46 µM (inactive). In addition, the Potency entry in experiment [6] and in experiment [14] was “inactive” throughout. The max response in experiment [7] (setting [15]) came out at 16.6%; in [7] (setting [16]), 21.9%.
